In PubChem BioAssay AID1210 (NMMLSC, 2008):
Active and inactive are the calls of the source.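 The calls were made as follows: active = blocks over 70% of labeled estradiol binding at 10 µM, or over a set limit at 100 nM; inactive = the rest.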

Molecular target: Estrogen receptor beta (Homo sapiens) (UniProt Q92731)
Assay: ERbeta ligand binders by competition, primary screen, cell-based, Cos7 ERbeta-GFP, flow cytometry (AID 1210);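 also: 0% = DMSO vehicle wells and 100% = complete loss of labeled estradiol signal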
Conditions: fluorescent estrogen binding, stronger effect = higher value
[1] = ligand binding inhibition, at 0.1 µM

Estrogen receptor beta (Homo sapiens), sequence (Q92731 whole entry, looked up): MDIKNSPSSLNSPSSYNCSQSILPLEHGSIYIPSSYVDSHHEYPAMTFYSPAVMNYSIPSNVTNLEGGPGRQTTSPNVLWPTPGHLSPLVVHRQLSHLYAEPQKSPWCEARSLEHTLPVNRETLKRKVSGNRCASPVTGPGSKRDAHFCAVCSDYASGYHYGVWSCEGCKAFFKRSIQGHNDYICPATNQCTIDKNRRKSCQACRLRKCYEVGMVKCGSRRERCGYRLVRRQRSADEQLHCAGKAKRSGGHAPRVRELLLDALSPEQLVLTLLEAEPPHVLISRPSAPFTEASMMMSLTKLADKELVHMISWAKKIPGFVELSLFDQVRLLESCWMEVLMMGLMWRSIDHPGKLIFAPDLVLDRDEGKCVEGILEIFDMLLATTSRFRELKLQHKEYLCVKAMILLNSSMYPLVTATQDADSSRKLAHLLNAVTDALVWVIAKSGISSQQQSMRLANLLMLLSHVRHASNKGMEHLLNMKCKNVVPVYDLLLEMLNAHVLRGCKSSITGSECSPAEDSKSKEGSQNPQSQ

| Structure (SMILES) | inhibition (at 10 µM) | inhibition [1] |
| --- | --- | --- |
| CCOC(=O)c1cc2c(c(CSc3nc4ccccc4c(=O)n3Cc3ccco3)c1)OCOC2 | 67% (inactive) | 4% |
| O=C(Nc1ccc(-c2nc3ccc(NC(=O)c4cccs4)cc3[nH]2)cc1)c1cccs1 | 58% (inactive) | 18% |
| Clc1ccc2c(c1)[C@H]1OCC[C@H]1[C@@H](c1ccco1)N2 | 0% (inactive) | 4% |
| CC(=O)c1ccc(NC(=S)N2CCC(O)CC2)cc1 | 41% (inactive) | 23% |
| CCOC(=O)Cc1cc(=O)n2[nH]c(-c3ccc(C)cc3)cc2n1 | 19% (inactive) | 15% |
| c1ccc(-c2nnc3sc(Cc4cccs4)nn23)cc1 | 18% (inactive) | 20% |
| COc1cc(NC(=O)c2cccs2)c(C(=O)OCC(=O)NCc2ccco2)cc1OC | 41% (inactive) | 47% |
| COc1ccc(C2Nc3ccccc3C(=O)N2c2ccc(F)cc2)cc1CSc1ccccn1 (stereo not drawn) | 6% (inactive) | 30% |
| Cc1ccc(-c2nn(-c3ccccc3)cc2/C=N/NC(=O)c2ccc(Br)o2)cc1 | 38% (inactive) | 58% |
| CC1(C)CC(=O)C2=C(C1)OC(c1ccc(O)cc1)C(C#N)=C2N (stereo not drawn) | 47% (inactive) | 49% |
| COCCNC(=O)c1c(N)n(/N=C/c2cccs2)c2nc3ccccc3nc12 | 29% (inactive) | 32% |
| Cc1ccc(-c2n[nH]c(=S)n2/N=C/C=C\c2ccccc2[N+](=O)[O-])cc1 | 74% (active) | 4% |
| N#CC(C(=O)Nc1ccc(Cl)cc1)=C1Nc2ccccc2N1 | 59% (inactive) | 21% |
| Cc1nnc(NC(=O)Cc2cccs2)s1 | 4% (inactive) | 22% |
| O=c1cc(-c2ccccc2Cl)oc2c(Br)ccc(O)c12 | 33% (inactive) | 19% |
| COc1ccc(C2=NN(C(=O)c3cccnc3)C(c3ccccc3)C2)cc1 (stereo not drawn) | 41% (inactive) | 12% |
| CCCCn1c(=O)[nH]c2nc3cc(N)ccc3nc2c1=O | 31% (inactive) | 16% |
| Cc1c(N=Cc2ccc(O)c(Br)c2)cccc1[N+](=O)[O-] | 33% (inactive) | 34% |
| Nc1ccc(/C=C/C(=O)c2ccco2)cc1 | 0% (inactive) | 37% |
| COc1ccc(/C=N/NC(=O)c2nc(-c3ccccc3)cc(-c3ccccc3)n2)cc1O | 71% (active) | 81% |

| Structure (SMILES) | inhibition (at 10 µM) | inhibition [1] |
| --- | --- | --- |
| CCCOc1ccc(-c2nn(-c3ccccc3)cc2/C=C2\SC(N)=NC2=O)cc1 | 36% (inactive) | 19% |
| O=C1C(c2ccnc3ccccc23)=C(O)c2ccccc21 | 60% (inactive) | 18% |
| CN(C)c1ccc(N=Cc2ccco2)cc1 | 47% (inactive) | 14% |
| Cc1cc(O)ccc1C1(c2ccc(O)cc2C)OC(=O)c2ccccc21 | 36% (inactive) | 10% |
| CC1CCCN(c2nc3c(c(=O)[nH]c(=O)n3C)n2Cc2ccccc2Cl)C1 (stereo not drawn) | 38% (inactive) | 32% |
| O=C(CSc1nc2scc(-c3ccco3)c2c(=O)n1-c1ccccc1)NCC1CCCO1 (stereo not drawn) | 55% (inactive) | 50% |
| CCCNCC1COc2ccccc2O1 (stereo not drawn) | 51% (inactive) | 41% |
| C/C(N)=C(/C#N)C(=O)CSc1nnc(COc2ccccc2Cl)o1 | 44% (inactive) | 44% |
| NC(=O)c1c(NC(=O)c2cccs2)sc2c1CCCCCC2 | 54% (inactive) | 42% |
| O=C(Cn1nnc(-c2ccc3c(c2)OCO3)n1)NCc1ccco1 | 46% (inactive) | 24% |
| CC(=O)c1ccc(NC(=S)N2CCCC(CO)C2)cc1 (stereo not drawn) | 49% (inactive) | 13% |
| COc1cc2c(cc1O)C(Cc1ccc(O)cc1)NCC2 (stereo not drawn) | 72% (active) | 11% |
| C[C@]12CC[C@@H]3c4ccc(O)cc4[C@@H](O)C[C@H]3[C@@H]1CC[C@@H]2O | 74% (active) | 56% |
| COC(=O)C1=C(O)/C(=C\c2ccc(CNC(=O)C(=O)Nc3ccc(C)c(C)c3)o2)N=C1C | 42% (inactive) | 20% |
| CCOC(=O)c1c(C)oc2c1c(C=NC1CCS(=O)(=O)C1)c(O)c1ccccc12 (stereo not drawn) | 38% (inactive) | 11% |
| COc1ccc(N2C(=O)c3ccccc3NC2c2ccc(OC)c(COc3ccccn3)c2)cc1 (stereo not drawn) | 40% (inactive) | 9% |
| CCCc1nc2sc3ccccc3c(=O)c2c(=O)n1Cc1ccco1 | 21% (inactive) | 5% |
| Cc1cc(C2(c3ccc(O)c(C)c3)OC(=O)c3ccccc32)ccc1O | 73% (active) | 29% |
| Cn1ccnc1SCC(=O)Nc1ccc2nc(SCC(=O)NC3CC3)sc2c1 | 46% (inactive) | 38% |
